Measured values taken from the supplement of paper PMC10849652.
Of roughly 8,800 targets only a part is listed; those with a hit were picked by preference. About 0.5% of all pairs of compound and target were hits.

Tests used:
Experiment in all cases: log2 fold change, soluble protein after heating vs DMSO (PISA); higher = thermal stabilisation; K562 lysate, 10 uM; active = over 0.2 and 3.5 SD of the protein, either way, in both replicates (recomputed)
[1] = compound: C1=CC=C(C=C1)[C@H](COC2=CC3=C(C=C2)NC(=O)N3)NC(=O)C4=CC=CN(C4=O)CC5=CC(=C(C=C5)F)F
Procedure, shortened: (§1)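 Following dounce homogenisation of K562 pellets in PBS pH 7.4 with 1 mM MgCl2, crude extract at 1 mg/mL protein was incubated for 30 min with 10 μM compound. Aliquots were then heated for 3 min over 48°C-58°C and pooled, NP-40 was added to 0.5% at 4°C, and soluble protein was recovered as the supernatant at 21,000xg for 90 min. Channel-sum-equalised TMTpro 16plex LC-MS/MS quantified this protein. Each value, from duplicates, is a log-two fold change in thermal stability relative to solvent controls.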

[2] = compound: CC1=C(SC2=C1C(=N[C@H](C3=NN=C(N32)C)CC(=O)N)C4=CC=C(C=C4)Cl)C
Procedure, shortened: as §1

[3] = compound: CC1=C2C(=CC=C1)N=C(N(C2=O)C3=CC=CC=C3C)CN4C=NC5=C(N=CN=C54)N
Procedure, shortened: as §1

[4] = compound: Cc1sc2c(c1C)C(c1ccc(Cl)cc1)=N[C@@H](CC(=O)OC(C)(C)C)c1nnc(C)n1-2
Procedure, shortened: as §1

[5] = compound: c1ccc([C@@H]2C[C@H]2NC2CCNCC2)cc1
Procedure, shortened: as §1

Measured: log2 fold change

MGST3 (UniProt O14880)
Chain of UniProt O14880 (O14880 whole entry, looked up): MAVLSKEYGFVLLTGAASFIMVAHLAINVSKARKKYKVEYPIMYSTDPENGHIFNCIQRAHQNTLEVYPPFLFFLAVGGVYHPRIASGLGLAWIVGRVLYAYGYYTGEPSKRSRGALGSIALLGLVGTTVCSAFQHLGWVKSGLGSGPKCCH
inactive: [1] 0.003 | [2] -0.033 | [3] -0.008 | [4] -0.072 | [5] 0.056

MACROD1 (UniProt Q9BQ69)
inactive: [1] 0.048 | [2] 0.022 | [3] 0.004 | [4] 0.049 | [5] 0.075

MORC3 (UniProt Q14149)
inactive: [1] 0.013 | [2] 0 | [3] 0.003 | [4] 0.013 | [5] 0.012

MBTPS1 (UniProt Q14703)
inactive: [2] 0.141 | [3] 0.079 | [4] -0.063 | [5] 0.017
active: [1] -0.317

MMS22L (UniProt Q6ZRQ5)
inactive: [1] -0.062 | [2] -0.027 | [3] -0.038 | [4] 0.07 | [5] 0.11

KIFC1 (UniProt Q9BW19)
Chain of UniProt Q9BW19 (Q9BW19 whole entry, looked up): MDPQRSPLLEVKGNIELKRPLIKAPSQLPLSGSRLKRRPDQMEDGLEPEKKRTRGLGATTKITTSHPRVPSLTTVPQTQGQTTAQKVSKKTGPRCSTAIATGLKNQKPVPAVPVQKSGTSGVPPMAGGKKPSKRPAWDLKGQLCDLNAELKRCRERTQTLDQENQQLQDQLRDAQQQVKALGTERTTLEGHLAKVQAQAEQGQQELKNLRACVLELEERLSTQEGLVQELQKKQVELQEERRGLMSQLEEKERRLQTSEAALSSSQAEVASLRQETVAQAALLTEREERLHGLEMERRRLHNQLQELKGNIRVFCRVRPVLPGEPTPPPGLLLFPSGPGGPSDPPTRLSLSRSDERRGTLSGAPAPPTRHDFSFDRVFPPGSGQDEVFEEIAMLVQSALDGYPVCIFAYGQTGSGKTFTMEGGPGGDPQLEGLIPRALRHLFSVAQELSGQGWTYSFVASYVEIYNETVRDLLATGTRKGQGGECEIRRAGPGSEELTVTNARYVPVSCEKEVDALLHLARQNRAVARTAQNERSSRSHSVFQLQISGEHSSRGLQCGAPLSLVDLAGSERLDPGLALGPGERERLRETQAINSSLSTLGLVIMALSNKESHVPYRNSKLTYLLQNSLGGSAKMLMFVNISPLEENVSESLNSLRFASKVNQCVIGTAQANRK
inactive: [1] 0.046 | [2] -0.008 | [3] 0.122 | [4] 0.021 | [5] 0.029

MRPL28 (UniProt Q13084)
inactive: [1] -0.002 | [2] -0.062 | [3] -0.026 | [4] 0.066 | [5] 0.356

MRPL19 (UniProt P49406)
inactive: [1] 0.017 | [2] -0.064 | [3] 0.011 | [4] -0.065 | [5] 0.019

MFF isoform 2 (UniProt Q9GZY8)
inactive: [1] 0.044 | [2] -0.029 | [3] -0.009 | [4] -0.049 | [5] -0.125

MED16 (UniProt Q9Y2X0)
inactive: [1] 0.019 | [2] 0.022 | [3] 0.029 | [4] 0.001 | [5] 0.087

MAP2K7 isoform 4 (UniProt O14733)
inactive: [1] -0.072 | [2] -0.261 | [3] -0.038 | [4] 0.066 | [5] 0.079

MGST1 (UniProt P10620)
inactive: [1] -0.08 | [2] 0.005 | [3] 0 | [4] -0.056 | [5] 0.022

LBR (UniProt Q14739)
inactive: [1] -0.018 | [2] 0.045 | [3] 0.04 | [4] 0.007 | [5] 0.117

KIF11 (UniProt P52732)
inactive: [1] 0.008 | [2] -0.001 | [3] 0.006 | [4] -0.002 | [5] 0

LZTS1 (UniProt Q9Y250)
inactive: [1] -0.082 | [2] 0.049 | [3] 0.065 | [4] -0.628 | [5] 0.324

MAPK9 (UniProt P45984)
inactive: [1] -0.021 | [2] 0.013 | [3] 0.045 | [4] -0.071 | [5] 0.033

LRRC7 (UniProt Q96NW7)
inactive: [1] -0.001 | [2] -0.047 | [3] -0.309 | [4] 0 | [5] -0.001

KIFC3 isoform 6 (UniProt Q9BVG8)
Chain of UniProt Q9BVG8 (Q9BVG8 whole entry, looked up): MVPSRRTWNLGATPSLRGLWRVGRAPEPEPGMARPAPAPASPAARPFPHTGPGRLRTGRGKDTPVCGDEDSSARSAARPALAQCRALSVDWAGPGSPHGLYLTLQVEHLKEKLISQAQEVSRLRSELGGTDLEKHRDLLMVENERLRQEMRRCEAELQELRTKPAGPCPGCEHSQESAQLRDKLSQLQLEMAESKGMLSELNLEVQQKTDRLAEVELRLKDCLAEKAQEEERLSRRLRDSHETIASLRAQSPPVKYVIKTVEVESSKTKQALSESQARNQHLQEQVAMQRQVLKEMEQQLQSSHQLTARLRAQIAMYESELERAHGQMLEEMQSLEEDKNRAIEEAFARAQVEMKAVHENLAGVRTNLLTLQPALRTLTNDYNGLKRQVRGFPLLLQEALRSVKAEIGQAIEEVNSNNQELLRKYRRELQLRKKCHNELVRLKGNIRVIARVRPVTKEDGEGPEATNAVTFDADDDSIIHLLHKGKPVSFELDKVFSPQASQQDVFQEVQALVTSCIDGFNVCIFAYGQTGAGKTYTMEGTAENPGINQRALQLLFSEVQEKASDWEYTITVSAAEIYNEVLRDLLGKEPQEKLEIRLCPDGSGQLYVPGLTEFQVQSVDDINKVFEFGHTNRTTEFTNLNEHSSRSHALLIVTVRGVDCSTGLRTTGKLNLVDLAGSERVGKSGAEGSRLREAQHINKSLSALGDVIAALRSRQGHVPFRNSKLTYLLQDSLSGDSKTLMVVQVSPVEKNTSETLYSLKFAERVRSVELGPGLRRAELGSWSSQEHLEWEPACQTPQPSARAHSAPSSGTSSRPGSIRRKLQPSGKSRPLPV
active: [5] -1.16
inactive: [1] 0.023 | [2] 0.016 | [3] -0.178 | [4] -0.21

LETM1 (UniProt O95202)
Chain of UniProt O95202 (O95202 whole entry, looked up): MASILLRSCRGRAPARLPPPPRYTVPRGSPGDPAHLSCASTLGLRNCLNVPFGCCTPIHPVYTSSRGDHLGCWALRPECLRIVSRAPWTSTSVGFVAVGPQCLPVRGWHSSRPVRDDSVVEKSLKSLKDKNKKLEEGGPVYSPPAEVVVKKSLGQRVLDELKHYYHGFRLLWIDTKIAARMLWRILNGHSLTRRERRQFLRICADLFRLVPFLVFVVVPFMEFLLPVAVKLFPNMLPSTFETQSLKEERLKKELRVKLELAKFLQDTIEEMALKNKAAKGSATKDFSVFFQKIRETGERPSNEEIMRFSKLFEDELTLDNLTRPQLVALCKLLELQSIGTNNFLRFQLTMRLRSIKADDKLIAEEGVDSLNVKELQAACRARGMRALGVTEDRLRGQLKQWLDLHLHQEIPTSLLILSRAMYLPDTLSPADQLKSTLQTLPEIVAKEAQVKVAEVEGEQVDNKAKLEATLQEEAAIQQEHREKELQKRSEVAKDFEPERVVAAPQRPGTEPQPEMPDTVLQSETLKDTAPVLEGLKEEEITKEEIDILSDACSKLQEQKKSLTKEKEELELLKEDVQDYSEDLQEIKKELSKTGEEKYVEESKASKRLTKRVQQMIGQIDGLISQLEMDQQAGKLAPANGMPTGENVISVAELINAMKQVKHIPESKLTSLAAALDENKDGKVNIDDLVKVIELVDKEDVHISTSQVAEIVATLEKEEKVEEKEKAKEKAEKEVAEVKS
inactive: [1] 0.006 | [2] -0.017 | [3] 0.002 | [4] 0.042 | [5] -0.053

METTL7A (UniProt Q9H8H3)
Chain of UniProt Q9H8H3 (Q9H8H3 whole entry, looked up): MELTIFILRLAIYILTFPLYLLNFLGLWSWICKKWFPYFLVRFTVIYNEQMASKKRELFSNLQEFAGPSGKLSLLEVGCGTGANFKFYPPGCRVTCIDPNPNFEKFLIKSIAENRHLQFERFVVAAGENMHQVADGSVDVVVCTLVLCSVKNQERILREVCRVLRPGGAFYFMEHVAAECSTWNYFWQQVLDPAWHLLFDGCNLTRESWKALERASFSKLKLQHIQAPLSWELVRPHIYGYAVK
inactive: [1] 0.069 | [2] -0.059 | [3] -0.078 | [4] -0.008 | [5] -0.074

MAST2 (UniProt Q6P0Q8)
inactive: [1] -0.257 | [2] 0.027 | [3] 0.073 | [4] -0.074 | [5] -0.028

MOCS3 (UniProt O95396)
inactive: [1] -0.056 | [2] -0.019 | [3] 0.278 | [4] 0.025 | [5] -0.176

KIF4B (UniProt Q2VIQ3)
Chain of UniProt Q2VIQ3 (Q2VIQ3 whole entry, looked up): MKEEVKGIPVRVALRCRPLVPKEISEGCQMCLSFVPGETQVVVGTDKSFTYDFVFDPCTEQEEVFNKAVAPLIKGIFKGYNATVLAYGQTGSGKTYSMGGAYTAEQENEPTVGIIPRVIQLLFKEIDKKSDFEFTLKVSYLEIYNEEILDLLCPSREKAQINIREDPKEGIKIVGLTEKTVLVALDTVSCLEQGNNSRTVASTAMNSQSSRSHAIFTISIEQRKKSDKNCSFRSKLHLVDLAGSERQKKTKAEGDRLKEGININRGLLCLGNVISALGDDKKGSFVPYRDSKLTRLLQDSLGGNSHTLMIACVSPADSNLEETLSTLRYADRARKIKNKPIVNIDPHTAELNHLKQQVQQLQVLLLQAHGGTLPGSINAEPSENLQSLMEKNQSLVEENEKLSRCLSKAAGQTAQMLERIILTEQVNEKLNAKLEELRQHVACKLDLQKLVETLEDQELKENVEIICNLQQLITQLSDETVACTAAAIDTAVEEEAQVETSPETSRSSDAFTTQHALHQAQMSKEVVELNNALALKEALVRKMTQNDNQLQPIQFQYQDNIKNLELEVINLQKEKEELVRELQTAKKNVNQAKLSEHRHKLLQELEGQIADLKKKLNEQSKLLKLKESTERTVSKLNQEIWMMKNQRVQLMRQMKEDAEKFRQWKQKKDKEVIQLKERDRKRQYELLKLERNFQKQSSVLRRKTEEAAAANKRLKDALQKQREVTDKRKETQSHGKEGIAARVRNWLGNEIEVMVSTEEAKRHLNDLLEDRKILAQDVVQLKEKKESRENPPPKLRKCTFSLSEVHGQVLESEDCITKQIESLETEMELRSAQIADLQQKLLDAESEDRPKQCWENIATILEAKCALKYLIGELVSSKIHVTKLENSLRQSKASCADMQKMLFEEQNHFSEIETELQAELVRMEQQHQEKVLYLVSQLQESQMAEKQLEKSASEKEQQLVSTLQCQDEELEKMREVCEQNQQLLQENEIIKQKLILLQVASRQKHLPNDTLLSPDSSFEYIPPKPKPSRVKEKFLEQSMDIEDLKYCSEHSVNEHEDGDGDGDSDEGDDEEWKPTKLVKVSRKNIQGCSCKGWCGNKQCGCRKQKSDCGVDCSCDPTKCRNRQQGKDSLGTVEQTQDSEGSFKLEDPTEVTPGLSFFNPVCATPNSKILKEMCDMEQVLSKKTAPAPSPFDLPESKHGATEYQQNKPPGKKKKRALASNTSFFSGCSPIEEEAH
inactive: [1] 0.035 | [2] 0.009 | [3] -0.02 | [4] 0.029 | [5] 0.013

MLH1 (UniProt P40692)
inactive: [1] -0.038 | [2] -0.006 | [3] 0.006 | [4] -0.012 | [5] 0.019

KNSTRN (UniProt Q9Y448)
inactive: [1] 0.097 | [2] -0.057 | [3] 0 | [4] 0.002 | [5] 0.034

KRR1 (UniProt Q13601)
Chain of UniProt Q13601 (Q13601 whole entry, looked up): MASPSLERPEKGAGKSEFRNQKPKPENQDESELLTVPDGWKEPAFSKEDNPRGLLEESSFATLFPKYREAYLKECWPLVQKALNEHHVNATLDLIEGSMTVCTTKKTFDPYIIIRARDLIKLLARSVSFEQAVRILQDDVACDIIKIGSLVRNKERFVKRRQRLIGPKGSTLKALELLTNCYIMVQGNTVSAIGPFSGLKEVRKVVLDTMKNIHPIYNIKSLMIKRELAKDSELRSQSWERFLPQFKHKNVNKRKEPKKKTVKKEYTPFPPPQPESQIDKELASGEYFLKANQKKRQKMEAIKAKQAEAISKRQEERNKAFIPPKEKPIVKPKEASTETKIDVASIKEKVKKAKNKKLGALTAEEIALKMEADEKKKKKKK
inactive: [1] 0.019 | [2] -0.017 | [3] 0.005 | [4] 0.062 | [5] 0.035

LSM8 (UniProt O95777)
Chain of UniProt O95777 (O95777 whole entry, looked up): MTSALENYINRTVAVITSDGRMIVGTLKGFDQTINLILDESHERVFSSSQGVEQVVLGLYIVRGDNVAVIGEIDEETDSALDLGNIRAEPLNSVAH
inactive: [1] -0.057 | [2] -0.012 | [3] 0.017 | [4] -0.004 | [5] -0.029

MRPL12 (UniProt P52815)
inactive: [1] -0.084 | [2] 0.015 | [3] -0.022 | [4] 0.027 | [5] 0.047

MINK1 (UniProt Q8N4C8)
inactive: [1] 0.069 | [2] 0.092 | [3] -0.149 | [4] -0.066 | [5] 0.086

LIMK2 isoform 3 (UniProt P53671)
inactive: [1] -0.022 | [2] -0.123 | [3] 0.038 | [4] 0.005 | [5] -0.132

MRPL35 (UniProt Q9NZE8)
inactive: [1] -0.028 | [2] -0.002 | [3] 0.331 | [4] -0.04 | [5] 0

LARS2 (UniProt Q15031)
inactive: [1] -0.07 | [2] -0.072 | [3] -0.019 | [4] 0.066 | [5] 0.064

MAP3K4 (UniProt Q9Y6R4)
inactive: [1] 0.012 | [2] -0.079 | [3] -0.001 | [4] -0.03 | [5] -0.008

MARK1 (UniProt Q9P0L2)
inactive: [1] -0.034 | [2] 0.036 | [3] 0.019 | [4] -0.006 | [5] 0.116

KIF15 (UniProt Q9NS87)
inactive: [1] -0.008 | [2] -0.003 | [3] 0.021 | [4] -0.02 | [5] 0.013

MIF4GD isoform 3 (UniProt A9UHW6)
Chain of UniProt A9UHW6 (A9UHW6 whole entry, looked up): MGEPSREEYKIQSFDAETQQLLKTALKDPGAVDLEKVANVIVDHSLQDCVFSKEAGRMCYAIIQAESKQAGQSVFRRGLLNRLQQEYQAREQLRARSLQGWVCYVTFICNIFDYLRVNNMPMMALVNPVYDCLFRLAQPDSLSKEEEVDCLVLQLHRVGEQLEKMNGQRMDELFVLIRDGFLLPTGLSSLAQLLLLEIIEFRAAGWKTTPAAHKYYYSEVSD
inactive: [1] -0.046 | [2] -0.033 | [3] 0.005 | [4] -0.051 | [5] -0.029

MICB, A0A140T979
inactive: [1] 0.028 | [2] -0.012 | [3] -0.003 | [4] 0.026 | [5] 0.019

MIPEP (UniProt Q99797)
inactive: [1] 0.015 | [2] -0.019 | [3] 0.052 | [4] 0.028 | [5] -0.008

MLLT11 (UniProt Q13015)
inactive: [1] 0.007 | [2] -0.048 | [3] 0.109 | [4] -0.037 | [5] 0.003

LARP4B (UniProt Q92615)
inactive: [1] 0.031 | [2] -0.034 | [3] 0.002 | [4] 0.03 | [5] -0.037

MON2 isoform 5 (UniProt Q7Z3U7)
inactive: [1] -0.014 | [2] 0.006 | [3] 0.005 | [4] 0.009 | [5] -0.013

MARCHF6 (UniProt O60337)
inactive: [1] -0.269 | [2] -0.192 | [3] -0.107 | [4] -0.082 | [5] 0.029

KSR1 (UniProt Q8IVT5)
inactive: [1] -0.081 | [2] -0.024 | [3] 0.035 | [4] 0.035
active: [5] 0.242

MBOAT2 (UniProt Q6ZWT7)
inactive: [1] -0.011 | [2] 0 | [3] 0.121 | [4] -0.022 | [5] -0.017

MORF4L1 isoform 2 (UniProt Q9UBU8)
Chain of UniProt Q9UBU8 (Q9UBU8 whole entry, looked up): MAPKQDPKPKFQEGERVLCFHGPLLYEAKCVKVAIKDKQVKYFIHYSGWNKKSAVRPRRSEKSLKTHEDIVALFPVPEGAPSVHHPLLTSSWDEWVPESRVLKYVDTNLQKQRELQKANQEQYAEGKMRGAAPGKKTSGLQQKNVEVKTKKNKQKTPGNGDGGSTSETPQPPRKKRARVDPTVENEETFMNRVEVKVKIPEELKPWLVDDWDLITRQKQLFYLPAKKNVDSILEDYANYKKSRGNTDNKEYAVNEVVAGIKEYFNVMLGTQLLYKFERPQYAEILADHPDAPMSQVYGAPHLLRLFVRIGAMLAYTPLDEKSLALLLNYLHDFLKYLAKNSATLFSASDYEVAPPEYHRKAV
inactive: [1] 0.012 | [2] -0.03 | [3] -0.029 | [4] -0.041 | [5] -0.035

MAPK8 isoform 3 (UniProt P45983)
inactive: [1] -0.01 | [2] 0.03 | [3] 0.004 | [4] 0.071 | [5] -0.026

KLC4 isoform 3 (UniProt Q9NSK0)
inactive: [1] 0.011 | [2] 0.004 | [3] -0.003 | [4] 0.01 | [5] 0.014

L3HYPDH (UniProt Q96EM0)
inactive: [1] -0.022 | [2] 0.042 | [3] 0.003 | [4] -0.014 | [5] 0.01
